Assay outcomes deposited in PubChem BioAssay by National Center for Advancing Translational Sciences (NCATS).
An excerpt weighted towards active compounds, which were near 7.9% of everything screened.
KB-V1 cytotox = qHTS assay for MDR1-selective chemotherapeutics: Primary screen using the drug-selected MDR subline cells KB-V1; KB-V1 MDR cells viability, CellTiter-Glo, 72 h; Potency, µM (doses to about 46.1 µM), most hits filed as cytotoxic; hit rate 3.4% among 400,000; AID 1347076, 2019; further: on the % scale 0 is the no-effect control and ±100 the full control effect; nearly all actives have a fitted effect of over 60% in size
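KB-V1, DMEM (no phenol red) + 10% FBS; cpd pin-transferred, titration series; 72 h, 37 degrees C; CellTiter-Glo, luminescence. Data normalized, curve-fit.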
MCF10A rerep = A quantitative high throughput screen for small molecules that induce DNA re-replication in MCF 10a normal breast cells | MCF 10A DNA re-replication, Hoechst nuclear intensity, 48 h | Potency, µM (highest dose often 46.1 µM), inactives show at the top dose activity, positive = re-replication, hits mostly activators | hit rate 2.9% among 350,000 | AID 624296, 2012; further: % of control where 0% means no effect; nearly all actives have a fitted effect of over 50% in size
KB-3-1 cytotox = qHTS assay for MDR1-selective chemotherapeutics: Primary screen using the parental adenocarcinoma cell KB-3-1; KB-3-1 viability, CellTiter-Glo ATP luminescence, 72 h; Potency, µM (series often up to 46.1 µM), actives largely listed as cytotoxic; hit rate 1.4% among 400,000; AID 1347075, 2019; further: on the % scale 0 is the no-effect control and ±100 the full control effect; nearly all actives have a fitted effect of over 60% in size
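Here the drug-naive KB-3-1 line serves as comparator for MDR sub-line selectivity; cells received compound titrations, 72 h at 37 °C, then CellTiter-Glo readout.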
HT1080 IDH1KD tx = qHTS for induction of synthetic lethality in tumor cells producing 2HG: qHTS for the HT-1080-IDH1KD cell line | HT-1080 IDH1 knockdown viability, ATP luminescence, 48 h | Potency, µM (titrated, usually from 46.1 µM), without a hit: at the top dose activity, negative = toxicity, usual class: cytotoxic | hit rate 2% among 360,000;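 further: 0% = DMSO wells and -100% = cell-free medium wells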
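CellTiter-Glo luminescence after 48 h compound exposure at 37 degrees C of IDH1-knockdown HT-1080 cells in 5% FBS RPMI. %Activity scaled between DMSO wells and cell-free media wells, with curves fitted and assigned curve classes.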
SW480 rereplic = A quantitative high throughput screen for small molecules that induce DNA re-replication in SW480 colon adenocarcinoma cells | SW480 DNA re-replication, Hoechst DNA content imaging, 48 h | Potency, µM (series often up to 46.1 µM), for inactives: at the highest dose re-replication activation, most hits filed as activators | hit rate 1.8% among 340,000 | AID 624297, 2012; further: % of control where 0% means no effect; nearly all actives have a fitted effect of over 55% in size
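Image-based read-out: total Hoechst fluorescence of nuclei (405 nm excitation, 500-530 nm emission), with hits raising the fraction of high-intensity nuclei. SW480 colon cells incubated 48 hr with compounds at 37 C.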
HT1080-NT tox = qHTS for induction of synthetic lethality in tumor cells producing 2HG: qHTS for the HT-1080-NT fibrosarcoma cell line | HT-1080-NT fibrosarcoma viability, CellTiter-Glo ATP luminescence, 48 h | hit rate 1.6% among 360,000 | AID 686970, 2013 | Potency, µM (titrated, usually from 46.1 µM), for the others: at the top dose activity, negative = less viability, usual class: cytotoxic;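 further: NT is the 2HG producing partner of a matched IDH1 knockdown line; 0% = DMSO-treated cells and -100% = media-only wells without cells; nearly all actives have a fitted effect of over 55% in size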
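Luminescent CellTiter-Glo readout after 48 hours of compound exposure at 37 degrees C defined viability of HT-1080-NT cells. Activity was normalized to DMSO wells and cell-free media wells; concentration-response curves were fitted and assigned curve classes.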
An asterisk follows results filed as active; i = inactive; u = inconclusive; x = no result shown; ! = a repeat was not active; [ ] = dose if it differs, or a comment. The call rests on the fitted dose curve; in most records, active means well fitted curve in the direction sought with a large enough effect; inconclusive means small, poorly fitted or top-dose-only effect, or another doubt; inactive means no such curve, though single readings can be large; an effect the other way counts as inactive or inconclusive. Potency means the concentration at half of the fitted maximal effect.

SMILES | KB-V1 cytotox | MCF10A rerep | KB-3-1 cytotox | HT1080 IDH1KD tx | SW480 rereplic | HT1080-NT tox
COCCCNC(=O)CCc1c(C)nc2nc(-c3cc(OC)cc(OC)c3)nn2c1C | i | x | i | x | x | x
Cc1ccc(Nc2nc(N)nc(CSCCO)n2)cc1 | i | -3% | i | 2% | 0% | -7%
O=C(Nc1ccc(Br)cc1F)c1cnn2c1NC(=C1CC1)C=C2C(F)F | i | x | i | x | x | x
CCOC(=O)N1CCN(C(c2ccnc3ccccc23)c2nnnn2-c2ccc3c(c2)OCCO3)CC1 (stereo not given) | 18µM* | x | u | u | x | u
CC(=O)Nc1cc(C(=O)N2CCc3ccccc3C2)ccc1Sc1ccc(C)cc1 | u | 21µM* | i | -15% | 2% | -3%
CC1(c2ccccc2)CC(C)(C)n2c(O)c(C3=NC(=S)NC3=O)c3cccc1c32 (stereo not given) | 12µM* | 8% | u | -1% | 16% | 1%
O=C(COc1cccc(Cl)c1)Nc1ccccc1N1CCCCC1 | u | 18µM* | i | -1% | 6% | 5%
Cc1ccc(C(=O)NCC(c2ccc(F)cc2)N2CCOCC2)cc1S(=O)(=O)N1CCOCC1 (stereo not given) | 21µM* | 7% | i | -3% | -2% | -4%
Cc1ccc(-n2c(C)cc(C3N=C(N)Nc4nc5ccccc5n43)c2C)c(C)c1 (stereo not given) | i | u | i | 20µM* | -17% | u
Cc1ccccc1CN1CCCN(CC(=O)Nc2c(C)cccc2C)S1(=O)=O | i | x | i | x | x | x
COc1ccc(C2C(C(=O)Nc3cc(OC)c(OC)c(OC)c3)c3ccccc3C(=O)N2C)cc1 (stereo not given) | u | u | u | 1.5µM* | 6.5µM* | 1.5µM*
COc1ccc(C(C)=O)cc1COc1cccnc1[N+](=O)[O-] | 15µM* | u | i | u | u | -20%
COc1ccc(Nc2nnc(-c3ccc(N4CCOCC4)c([N+](=O)[O-])c3)c3ccccc23)cc1 | 16µM* | 8% | i | 13% | -7% | 7%
COc1ccc(C(=O)CN2C(=O)N(c3cc(C)cc(C)c3)S(=O)(=O)c3ccccc32)cc1 | i | x | i | x | x | x
Cc1cc(NC(=O)Cc2ccc(Br)cc2)no1 | i | u | i | -1% | u | 2%
COc1ccc(Cl)cc1Cn1c(C)c(C(=O)NCc2cccc(Cl)c2)sc1=O | 15µM* | x | i | -1% | x | -3%
Cc1nn(CC(O)COc2ccc3c(c2)CCC3)c(C)c1Br (stereo not given) | u | 10% | i | -12% | -1% | -9%
CNc1ccc(Br)cc(C(=O)/C=C/c2ccc(OC)cc2)c1=O | u | u | u | 3% | -6% | 0%
CC(=O)NC(C(=O)c1ccccc1)C(=O)c1ccccc1 | i | -73% | i | 11% | 0.52µM* | 8%
CCN(CC)CCCNC(=O)c1ccc2nc(N3CCCCC3)sc2c1 | i | x | i | x | x | x
O=C(O)COc1ccc(/C=C2\SC(=Nc3ccccc3)N(c3ccccc3)C2=O)cc1 | i | 16% | i | 12% | 2% | -3%
Cc1nn(-c2ccc(N3CCOCC3)nn2)c(C)c1CCC(=O)NCc1ccc(OC(C)C)cc1 | i | x | i | x | x | x
COc1ccc(Cl)cc1NC(=O)CN1c2ccccc2CC1C (stereo not given) | 15µM* | 14% | u | u | 5% | u
CCOc1ccc(NC(=O)C2CCN(c3nc4ccccc4[nH]3)CC2)cc1 | u | x | i | x | x | x
Cn1c(=O)c2cc(S(=O)(=O)Nc3cc(C(=O)O)cc(C(=O)O)c3)ccc2n(C)c1=O | i | -6% | i | 5% | -133% | 7%
SMILES | KB-V1 cytotox | MCF10A rerep | KB-3-1 cytotox | HT1080 IDH1KD tx | SW480 rereplic | HT1080-NT tox
O=C(NC1CCCc2ccccc21)C1CCN(S(=O)(=O)c2cccc(C(F)(F)F)c2)CC1 (stereo not given) | 23µM* | 8% | i | -22% | u | -2%
CCc1nn(CCCC(=O)N2CCN(c3cc(Cl)ccc3C)CC2)c(=O)c2cc3occc3n12 | i | x | i | x | x | x
CCN(CC)CCNC(=O)/C(=C/c1cn(CC)c2ccccc12)NC(=O)c1cc(OC)c(OC)c(OC)c1 | i | 0.65µM* | i | 0% | -21% | -13%
O=C(CCl)NCc1c(Cl)cccc1-n1cccc1 | i | 18µM* | i | 10µM* | 25% | u
c1ccc(C2[C@H]3CN(Cc4cccnc4)[C@H](c4ccccc4)C34CC2(c2ccccc2)C4)cc1 (stereo not given in full) | i | 1% | u | u | -3% | u
OC(c1ccccc1)c1nc(-c2cccs2)cs1 (stereo not given) | i | x | i | 18% | x | -9%
CCN1/C(=C/C(C)=C/c2sc3ccccc3[n+]2CC)Sc2ccccc21 | 21µM*! | -7% | 0.73µM* | 1.5µM* | 30% | 10µM*
COc1cc(OC)c(/C=C/c2c3ccccc3cc[n+]2C)c(OC)c1 | i | x | u | x | x | x
O=[N+]([O-])c1cccc(-c2nnc(-c3ccccc3)o2)c1 | i | u | i | 27% | -4% | 20%
Cc1cc(C)cc(NS(=O)(=O)c2ccc3[nH]cc(C(=O)NCCc4ccccc4)c(=O)c3c2)c1 | u | x | i | x | x | x
Cc1cc(Oc2ccccc2)nc(NCc2ccccc2)n1 | 21µM* | 19% | 16µM* | -17% | u | -6%
Cc1cc(F)ccc1NC(=O)CCS(=O)(=O)c1cccc2nsnc12 | u | x | i | x | x | x
Cc1cc(C)n(CCc2nc3c4ccccc4nc(N4CCN(c5ccc(F)cc5)CC4)n3n2)n1 | u | x | i | x | x | x
CCc1ccccc1NC(=O)CCCN1C(=O)CCn2nc(-c3cn(C)c4ccccc34)cc21 | i | x | i | x | x | x
CCC(C)(C)C(=O)Nc1ncc(S(=O)(=O)c2ccc([N+](=O)[O-])cc2)s1 | i | u | i | -27% | u | -16%
Cc1cc(Nc2ccccc2)n(-c2nc3ccccc3[nH]2)n1 | u | u | u | u | 14% | u
O=C(Nc1ccc2oc(-c3ccccc3)nc2c1)c1cccs1 | i | 8% | i | -10% | -5% | -16%
